Screens (PubChem)
Compounds with a hit are over-represented: about 5.4% of the library has one in this group of screens.
ALOX12 inhib = inhibitors of human 12-lipoxygenase (ALOX12); AID 1452; purified 12-hLO, xylenol orange hydroperoxide absorbance; P18054; hit rate 0.12% among 150,000; Potency, µM (doses to about 57.1 µM), without a hit: at the top dose activity change, negative = inhibition, actives largely listed as inhibitors; also: potency is read from the fitted curve at half-maximal effect; nearly all actives have a fitted effect of over 55% in size
Target sequence (P18054 whole entry, looked up): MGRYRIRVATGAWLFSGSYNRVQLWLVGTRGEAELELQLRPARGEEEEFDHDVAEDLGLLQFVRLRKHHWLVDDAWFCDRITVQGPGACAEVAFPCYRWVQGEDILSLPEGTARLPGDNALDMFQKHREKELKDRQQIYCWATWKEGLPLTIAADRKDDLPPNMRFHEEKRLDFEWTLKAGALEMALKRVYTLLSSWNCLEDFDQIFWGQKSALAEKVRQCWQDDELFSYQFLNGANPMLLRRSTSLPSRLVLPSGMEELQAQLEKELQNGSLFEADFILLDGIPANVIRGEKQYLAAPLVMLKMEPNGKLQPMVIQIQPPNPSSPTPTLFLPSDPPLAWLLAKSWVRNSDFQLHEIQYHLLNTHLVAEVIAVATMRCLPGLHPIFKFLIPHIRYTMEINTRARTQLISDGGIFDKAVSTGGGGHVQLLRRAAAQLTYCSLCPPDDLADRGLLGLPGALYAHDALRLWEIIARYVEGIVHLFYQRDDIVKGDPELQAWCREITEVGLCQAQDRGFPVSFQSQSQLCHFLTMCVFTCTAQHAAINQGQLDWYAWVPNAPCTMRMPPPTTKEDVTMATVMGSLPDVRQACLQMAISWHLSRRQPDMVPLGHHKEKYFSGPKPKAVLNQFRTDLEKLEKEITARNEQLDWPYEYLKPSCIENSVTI
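Xylenol orange chromogenic assay: hydroperoxide from 12hLO oxidises Fe(II), giving red-shifted Fe(III)-XO absorbance. Conditions: 150 nM enzyme, 40 uM arachidonic acid, 25 mM Hepes pH 7.0, 0.01% Triton X-100, 30 min, room temperature.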
HPGD inh = HPGD (human) dehydrogenase inhibition. P15428. purified HPGD, NADH fluorescence kinetic, PGE2 substrate. Potency, µM, without a hit: at the top dose activity change, negative = inhibition, usual class: inhibitors. hit rate 4.3% among 150,000; active = well fitted inhibition curve with a large enough effect, not every such curve was filed as active; inconclusive = small, poorly fitted or top-dose-only effect, or another doubt; inactive = no such curve, though single readings can be large or run the other way; also: potency is read from the fitted curve at half-maximal effect
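20 nM HPGD preincubated 15 min at room temperature with compound in 50 mM Tris-HCl pH 8, 0.01% Tween 20. Started with 1 mM NAD+ and 30 uM prostaglandin E2; NADH fluorescence (360/450 nm) read 5 times over 30-s intervals, last minus first.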
PNC assembly inh = perinucleolar compartment assembly inhibition | AID 2417 | activity change (PNC), negative = inhibition, % at 10 µM | hit rate 3.1% among 140,000 | PC3M PTB-GFP, PNC prevalence imaging, 16 h; stronger effect = lower value;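 active = readout at or below -70, meaning at least 70% loss of cells showing the perinucleolar compartment, a nuclear body marking cancer cells; inconclusive = readout between -30 and a set limit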;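 also: plate controls were DMSO wells for no effect and camptothecin positive control wells for full effect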
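Read-out is percentage of cells bearing a perinucleolar compartment, from automated 20x imaging of fixed, Hoechst-stained PC3M PTB-GFP cells. Cells were seeded 4 h, then exposed 16 h to compound (23 nl of library stock) in duplicate plates.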
IMPase Li inh = IMPase inhibition in cells with lithium potentiation | AID 1457 | CHO-M1 cells, IP1 TR-FRET (IP-One), carbachol + lithium | Potency, µM (doses to about 59.4 µM), for the others: at the top dose activity, negative = IMPase inhibition, actives largely listed as inhibitors | hit rate 0.35% among 210,000;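 also: IP1 builds up when IMPase is blocked and the TR-FRET signal falls; potency is read from the fitted curve at half-maximal effect; plate controls were basal vehicle for no effect and high inhibitor control for full effect; nearly all actives have a fitted effect of over 50% in size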
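Concentration–response in CHO-M1 cells, lithium-potentiated; 30 min at 37C. IP1 detected by competitive TR-FRET after 10 min lysis at RT. Hill-fitted AC50.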
IMPase inh = membrane-permeable compound that blocks inositol monophosphatase; P97697; CHO-M1 cells, IP1 accumulation, HTRF TR-FRET ratio; inhibition (IP1 accumulation), % at 46.1 µM; 120,000 tested, under 10 active; active = well fitted curve in the direction sought with a large enough effect in the signal ratio, not every such curve was filed as active; inconclusive = small, poorly fitted or top-dose-only effect, or a change in a side signal; inactive = no such curve, though single readings can be large or run the other way; the % refers to the signal ratio;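 also: cells stimulated with carbachol in lithium chloride buffer; plate controls were DMSO basal wells for no effect and reference inhibitor wells for full effect; higher means more IMPase inhibition seen as more IP1 and lower FRET ratio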
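Elevated IP1 in lysates lowers TR-FRET signal (665/620 ratio and 620 channel reported). Cells were CHO-M1, given carbachol (50 uM as added) plus 50mM LiCl, pH 7.4, 30 min, 37C; compounds titrated up to 46 uM; AC50 by Hill equation.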
ALOX15B inhib = blocks human 15-lipoxygenase 2 activity. O15296. purified 15hLO-2, xylenol orange hydroperoxide absorbance. Potency, µM (highest dose often 57.1 µM), inactives show top-dose activity change, negative = inhibition, most hits filed as inhibitors. hit rate 0.56% among 110,000. AID 881; also: potency is read from the fitted curve at half-maximal effect; nearly all actives have a fitted effect of over 60% in size
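Purified human 15hLO-2 (50 nM) preincubated 15 min with compound, then 45 uM arachidonic acid for 90 min at RT in 25 mM Hepes pH 7.5, 0.01% Triton X-100. Hydroperoxide detected by Fe-xylenol orange; 573/405 nm absorbance ratio.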
Numbers without * were called inactive; u = inconclusive; x = no result given; ! = not active in a repeat; [ ] = remark or other dose. Unless noted, calls follow the shape of the dose curve; as a rule, active = well fitted curve in the direction sought with a large enough effect; inconclusive = small, poorly fitted or top-dose-only effect, or another doubt; inactive = no such curve, though single readings can be large; an effect the other way counts as inactive or inconclusive. Unless noted, % is scaled to controls: 0 for no effect and ±100 for the full control effect.

SMILES	ALOX12 inhib	HPGD inh	PNC assembly inh	IMPase Li inh	IMPase inh	ALOX15B inhib
C[Si](C)(c1ccc(C(=O)O)cc1)c1ccc(C(=O)O)cc1	3.6%[11.4 µM]	0.199µM*	x	-1.0%	x	14.3%[11.4 µM]
COc1cccc([C@@H]2Oc3ccc(OC)cc3C(=O)[C@H]2OC(=O)Nc2ccc(OC(F)F)cc2)c1	x	-8.1%	x	7.3%	x	x
Cc1cc(NC(=O)CSc2nc(-c3ccccc3)c(C#N)c(=O)[nH]2)no1	13.2%	-20.4%	u	7.94µM*	u	0.6%
CCOC(=O)N1CCN(C2CC(=O)N(c3ccc(Cl)c(Cl)c3)C2=O)CC1 (stereo not given)	4.6%	u	-100.0*	3.7%	-1.3	x
Nc1c(C(=O)N2CCOCC2)sc(=S)n1-c1ccccc1	1.2%	11.2µM*	40.0	17.0%[38.3 µM]	0.2	-3.8%
CC(=O)c1sc(Nc2ccc(C)cc2)nc1C	x	x	x	-5.2%	x	x
Cn1nnc2cc(C(=O)N3CCC(c4ccccc4)C3)ccc21 (stereo not given)	1.2%	-2.1%	u	27.3%[38.3 µM]	1.0	4.6%
O=C(NCc1ccccc1)c1ccc(-c2ccccc2C(F)(F)F)o1	-3.7%[0.00818 µM]	31.6µM*!	-84.2*	2.6%	x	-1.1%[0.0915 µM]
COc1ccc2nc(SCC(=O)Nc3cc(C)on3)[nH]c2c1	4.5%	-11.3%	-97.1*	18.4%[38.3 µM]	-6.8	8.8%
O=C(CCC1CCCC1)NC1CCCCC1	-0.9%	15.8µM*	4.9	35.0%[38.3 µM]	3.1	0.5%
C=CCN1c2ccccc2[C@]23C[C@@H](C(=O)OC)N(S(=O)(=O)c4ccc5c(c4)OCCN5C)C2=NC(C(=O)OC)=C(C(=O)OC)[C@H]13	-3.3%[11.4 µM]	2.8%	x	1.9%	x	x
C=C(C)Cn1c(SCC(=O)N/N=C/c2c(O)ccc3ccccc23)nc2ccccc2c1=O	4.7%	-21.2%	-121.5*	3.3%	x	x
O=S(=O)(O)C(c1ccccc1)[C@@H](O)c1ccccc1 (stereo not given in full)	x	-9.3%	x	-4.0%	x	x
CN(Cc1cc(C(C)(C)C)cc(Br)c1O)Cc1cc(C(C)(C)C)cc(Br)c1O	-11.3%[11.4 µM]	-5.7%	x	2.3%	x	3.4%[11.4 µM]
COc1ccc(NC(=O)c2cc3nc(-c4ccc(Cl)c(Cl)c4)cc(C(F)(F)F)n3n2)c(OC)c1	x	x	x	x	-3.0	x
COc1ccc(C2C(C(=O)c3ccco3)=C(O)C(=O)N2Cc2cccnc2)cc1OC (stereo not given)	-11.8%	-14.0%	44.9	-18.4%[38.3 µM]	1.5	-4.1%
Cc1nnc(SCC2=C(C(=O)O)N3C(=O)C(NC(=O)Cn4cnnn4)[C@@H]3SC2)s1 (stereo not given in full)	-3.5%	-7.3%	x	-5.8%	x	-5.1%
CC(C)OC(=O)CSc1nnc(-c2cnccn2)n1-c1ccccc1	-5.9%	-29.8%	202.6	3.5%	-10.3	x
C=CC(=O)OCC(CO)(COC(=O)C=C)COC(=O)C=C	2.3%	-5.0%	x	3.9%	x	-11.1%
Cc1cc(C)n2c(SCC(=O)Nc3cc(C)on3)nnc2n1	3.8%	u	-100.0*	1.3%	-2.4	x
COCCCNC(=O)c1ccc(-n2nc(C(F)(F)F)cc2-c2cccs2)cc1	0.6%	14.1µM*	15.8	29.4%[38.3 µM]	10.8	-16.4%
O=C(NCc1ccccc1)c1noc2c1CCCC2	-0.5%	-19.1%	-2.9	16.1%[38.3 µM]	3.4	3.4%
Cc1c(C(=O)OC2CCCC2)[nH]c2c1C(=O)CC(c1ccco1)C2 (stereo not given)	-6.4%	-8.3%	-108.4*	26.1%[38.3 µM]	u	-8.3%
C=CCn1c(N)c(C(=O)NCCC2=CCCCC2)sc1=S	-18.8%	14.1µM*	-9.0	-5.4%	4.6	u
CC(/C=N/n1c(-c2ccc(C)cc2)n[nH]c1=S)=C\c1ccco1	-6.2%	2.51µM*	-4.7	8.8%	5.6	x
SMILES	ALOX12 inhib	HPGD inh	PNC assembly inh	IMPase Li inh	IMPase inh	ALOX15B inhib
O=C(Cc1cc(=O)[nH][nH]1)N/N=C/c1c(Cl)cccc1Cl	-7.8%	14.1µM*	u	17.4%	1.2	x
COc1ccc(NC(=O)Cn2nnc(-c3ccccc3NC(=O)c3cccs3)n2)cc1	-4.9%	-27.6%	u	-9.6%[38.3 µM]	2.0	-6.1%
Cc1ccc(C2CC(c3ccccc3)=NN2C(=S)Nc2ccccc2)o1 (stereo not given)	u	17.8µM*	-87.7*	-5.7%[38.3 µM]	-0.9	u
CCOC(=O)N1CCN(C(=O)COc2cc(C)c(Cl)c(C)c2)CC1	x	x	x	-7.5%	x	x
O=Nc1ccc(NO)cc1	-5.8%	-24.6%	x	32.1%	x	-5.2%
Cc1ccc(/C=C/C(=O)N2CCCN(C(=O)/C=C/c3ccc(C)cc3)CC2)cc1	-0.1%	-7.6%	u	2.7%	-9.0	x
CCCCCCCN[C@H]1CCC[C@@H]1CCCCCCC(=O)O	-1.2%	-4.5%	x	11.7%	x	x
S=c1[nH]nc(-c2cccs2)n1/N=C/c1c(Cl)cccc1Cl	x	x	x	0.5%	x	x
Cc1cccc(CS(=O)(=O)c2nnc([C@H](Cc3ccccc3)NC(=O)OC(C)(C)C)o2)c1	-7.5%	14.1µM*	-1.0	21.3%[38.3 µM]	23.0	u
Nc1nc(SCC(=O)N2CCc3ccccc32)[nH]c(=O)c1-c1ccccc1	2.7%	-15.4%	-106.5*	16.4%[38.3 µM]	13.6	-3.1%
CC(=O)N1CCc2cc(S(=O)(=O)NCCC(=O)N3CCN(c4ccccn4)CC3)ccc21	0.8%	-9.3%	12.0	-1.7%[38.3 µM]	2.3	5.9%
CCOC(=O)CCCCC(=O)c1[nH]c(=O)[nH]c1CSc1nc(-c2ccccc2)c(C#N)c(=O)[nH]1	-4.7%	20µM*	44.7	2.8%[38.3 µM]	-18.4	-14.0%
IC(I)I	-0.4%	-13.4%	x	4.6%	x	u
CCC(=O)NC(=S)Nc1ccc(-c2nc3ccccc3s2)cc1	1.0%	-2.4%	-7.4	11.2µM*	2.1	-6.4%
CC1C[C@@]2(NC(=O)NC2=O)C(C)CN1C (stereo not given in full)	0.2%	-15.4%	-100.0*	3.7%	3.3	x
CC(=O)Nc1ccc(C2Nc3c(C)cc(C)cc3-c3cc(C)nn32)cc1 (stereo not given)	x	x	x	x	-3.1	x
COC(=O)C1=COC(O[C@H]2OC(CO)[C@H](O)C(O)C2O)[C@H]2C1C(=O)C[C@@H]2C (stereo not given in full)	x	-3.3%	x	17.0%	x	x
COc1ccc(CCN2C(=O)c3cccc4cccc(c34)C2=O)cc1OC	-2.5%	-7.3%	26.8	2.4%[38.3 µM]	0.4	6.3%
COc1cccc(CC(=O)N2CCc3nc(-c4ccccc4)c4c(c3C2)CO[C@@H](C)C4)c1	0.2%[11.4 µM]	-4.4%	x	-0.4%	x	x
CSC1=N/C(=C\c2c(F)cccc2Cl)C(=O)S1	13.8%	4.47µM*	59.4	-7.3%	x	x
CCCCCCCCCCCCCCCCCC(=O)O[C@H](CC(=O)O)C[N+](C)(C)C	-3.1%	x	x	x	13.1	5.9%
Cn1cnnc1SCCC(=O)Nc1ccccc1	-1.7%	x	27.7	x	3.9	-5.9%
O=C(N1CCN(c2ccccc2F)CC1)C12CC3CC(CC(C3)C1)C2	-19.8%	-15.7%	-15.5	23.4%	2.0	-5.3%
